Measurements as given in the supplement of paper PMC6555819.

What follows are sequences tested on LXRa homodimer (NR concentration 270 nM) (assay: PBM binding z-score (relative to random genomic background probes); higher = stronger binding; sequences stand for … in GC…GCGATTGACAGCGTAGAATGAAGG).
In short: (§1)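 Binding z-scores take random background probes as their reference. They come from custom Agilent 4×180K protein-binding microarrays incubated 1 h with ligand-free nuclear receptor dimers, with antibodies against each partner (one per run) detecting binding. Scanned fluorescence was regression-normalized.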

Row | Sequence | PBM binding z-score
1 | TCGACTAGGTTACGGGGGCATTCAGGGATGAAGA | 1.01
2 | CTATGTAGGTTAAGGGGGACATTCAGTTTGAAAG | 0.816
3 | CCGAGTAGGTTAGGAGGGGGCATTCAGTGCGAAT | 1.19
4 | CTGTGTAGGTTAAGGGGGTCATTCAGTTTGAAAG | 3.47
5 | CTATGTAGGTTAAGGGGGTCACTCAGTTTGAAAG | 1.65
6 | TCGAGTAGGTTAAGGGGGCATTCAGGGATGAAGA | 1.01
7 | TCGAGTTGGTTACGGGGGCATTCAGGGATGAAGA | 0.889
8 | TCGAGTAGTTTACGGGGGCATTCAGGGATGAAGA | 0.776
9 | TCGAGTAGGTTACGGGGGCATGCAGGGATGAAGA | 0.37
10 | CCGAGTAGGGTACGAGGGGGCATTCAGTGCGAAT | 0.674
11 | CCGAGTAGGTTACGAGGGGGAATTCAGTGCGAAT | 0.178
12 | CCGAGTAGGTTACAAGGGGGCATTCAGTGCGAAT | 2.35
13 | CTATGTAGGTTAAGGGGATCATTCAGTTTGAAAG | 0.126
14 | TCGAGTAGGTTACGGGCGCATTCAGGGATGAAGA | -0.293
15 | TCGAGTAGGTTACGGGGGCATTTAGGGATGAAGA | 0.674
16 | CTATGTAGGTTTAGGGGGTCATTCAGTTTGAAAG | 4.34
17 | TCGAGTAGGTTACGGGGGCATTCCGGGATGAAGA | 0.0862
18 | TCGAGTAGGTTACCGGGGCATTCAGGGATGAAGA | -0.39
19 | TCGAGTAGGTGACGGGGGCATTCAGGGATGAAGA | 0.394
20 | CCGAGTAGGTTACGAGGTGGCATTCAGTGCGAAT | -0.445

Row | Sequence | PBM binding z-score
21 | CTATGTAGGGTAAGGGGGTCATTCAGTTTGAAAG | 2.41
22 | CTATGTAGGTTCAGGGGGTCATTCAGTTTGAAAG | 4.57
23 | CCGAGTAGTTTACGAGGGGGCATTCAGTGCGAAT | 0.906
24 | CCGAGTAGGTTACGAGGGTGCATTCAGTGCGAAT | -0.00974
25 | TCGAGTAGGTTACGGGGGCATTCAAGGATGAAGA | 0.487
26 | CTATGTACGTTAAGGGGGTCATTCAGTTTGAAAG | 2.68
27 | TCGAGTAGGTTACGGGGGCTTTCAGGGATGAAGA | 0.118
28 | CCGAGTAGGTTACGAGGGGGCATTCTGTGCGAAT | 1.77
29 | TCGCGTAGGTTACGGGGGCATTCAGGGATGAAGA | 0.819
30 | TCGAGTAGGTTACGGGGGCATTCATGGATGAAGA | 0.637
31 | CTATGTAGGTTAAGGGGGTCATTCACTTTGAAAG | 2.92
32 | CCGAGTATGTTACGAGGGGGCATTCAGTGCGAAT | 0.955
33 | CTATGTAGGTTAAGGGCGTCATTCAGTTTGAAAG | -0.263
34 | CCGAGTAGGTTACGAGGGGGCAGTCAGTGCGAAT | 0.422
35 | CTATGTCGGTTAAGGGGGTCATTCAGTTTGAAAG | 4.38
36 | TCGAGTAGGTTAGGGGGGCATTCAGGGATGAAGA | 1.42
37 | CTTTGTAGGTTAAGGGGGTCATTCAGTTTGAAAG | 3.53
38 | TCGAGTAGGTTACGAGGGCATTCAGGGATGAAGA | -0.0456
39 | TCGAGTAGGTTACGGAGGCATTCAGGGATGAAGA | -0.597

These sequences were tested on LXRb:RXRa (NR concentration 270 nM, RXRa partner concentration 90 nM) in the same assay as above.
In short: as §1

Row | Sequence | PBM binding z-score
40 | TCGACTAGGTTACGGGGGCATTCAGGGATGAAGA | 5.58
41 | CTATGTAGGTTAAGGGGGACATTCAGTTTGAAAG | 3.58
42 | CCGAGTAGGTTAGGAGGGGGCATTCAGTGCGAAT | 5.24
43 | CTGTGTAGGTTAAGGGGGTCATTCAGTTTGAAAG | 6.55
44 | CTATGTAGGTTAAGGGGGTCACTCAGTTTGAAAG | 5.87
45 | TCGAGTAGGTTAAGGGGGCATTCAGGGATGAAGA | 4.58
46 | TCGAGTTGGTTACGGGGGCATTCAGGGATGAAGA | 4.62
47 | TCGAGTAGTTTACGGGGGCATTCAGGGATGAAGA | 4.38
48 | TCGAGTAGGTTACGGGGGCATGCAGGGATGAAGA | 4.94
49 | CCGAGTAGGGTACGAGGGGGCATTCAGTGCGAAT | 4.44
50 | CCGAGTAGGTTACGAGGGGGAATTCAGTGCGAAT | 3.04
51 | CCGAGTAGGTTACAAGGGGGCATTCAGTGCGAAT | 6.52
52 | CTATGTAGGTTAAGGGGATCATTCAGTTTGAAAG | 2
53 | TCGAGTAGGTTACGGGCGCATTCAGGGATGAAGA | -0.159
54 | TCGAGTAGGTTACGGGGGCATTTAGGGATGAAGA | 5.04
55 | CTATGTAGGTTTAGGGGGTCATTCAGTTTGAAAG | 5.97
56 | TCGAGTAGGTTACGGGGGCATTCCGGGATGAAGA | 4.94
57 | TCGAGTAGGTTACCGGGGCATTCAGGGATGAAGA | 0.585
58 | TCGAGTAGGTGACGGGGGCATTCAGGGATGAAGA | 4.6
59 | CCGAGTAGGTTACGAGGTGGCATTCAGTGCGAAT | 0.601

Row | Sequence | PBM binding z-score
60 | CTATGTAGGGTAAGGGGGTCATTCAGTTTGAAAG | 6.36
61 | CTATGTAGGTTCAGGGGGTCATTCAGTTTGAAAG | 6.31
62 | CCGAGTAGTTTACGAGGGGGCATTCAGTGCGAAT | 4.15
63 | CCGAGTAGGTTACGAGGGTGCATTCAGTGCGAAT | 2.43
64 | TCGAGTAGGTTACGGGGGCATTCAAGGATGAAGA | 4.72
65 | CTATGTACGTTAAGGGGGTCATTCAGTTTGAAAG | 6.5
66 | TCGAGTAGGTTACGGGGGCTTTCAGGGATGAAGA | 4.46
67 | CCGAGTAGGTTACGAGGGGGCATTCTGTGCGAAT | 6.24
68 | TCGCGTAGGTTACGGGGGCATTCAGGGATGAAGA | 5.1
69 | TCGAGTAGGTTACGGGGGCATTCATGGATGAAGA | 4.75
70 | CTATGTAGGTTAAGGGGGTCATTCACTTTGAAAG | 6.16
71 | CCGAGTATGTTACGAGGGGGCATTCAGTGCGAAT | 3.9
72 | CTATGTAGGTTAAGGGCGTCATTCAGTTTGAAAG | 0.367
73 | CCGAGTAGGTTACGAGGGGGCAGTCAGTGCGAAT | 5.55
74 | CTATGTCGGTTAAGGGGGTCATTCAGTTTGAAAG | 6.42
75 | TCGAGTAGGTTAGGGGGGCATTCAGGGATGAAGA | 5.64
76 | CTTTGTAGGTTAAGGGGGTCATTCAGTTTGAAAG | 6.5
77 | TCGAGTAGGTTACGAGGGCATTCAGGGATGAAGA | 0.518
78 | TCGAGTAGGTTACGGAGGCATTCAGGGATGAAGA | 0.121
